Source: PubChem BioAssay AID1159580 (chemical genetic matrix, 2015)
Where “and” joins values, the source holds several entries; their conditions need not be identical. Equal entries are not always repeated. Screen size: about 5,500 compounds; about 2,000 (36%) were called active. Not shown: some 18% with an inconclusive outcome. No stated cut-off is given here; in the data, active means normalized growth mostly below about 0.91 (no sharp cut-off); inconclusive means no clear call, values can overlap the other calls; inactive means mostly above about 0.92. This is one part of the list.

Test: chemical genetic growth profiling, strain panel (AID 1159580);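 further: tested at 20 µM; growth read once vehicle control cultures reached saturation at 30 °C; 1 = growth at the plate median or of vehicle wells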
Conditions: growth OD
[1] = S. cerevisiae deletion strains, locus YAL040C, strain CLN3, stronger effect = lower value
[2] = S. cerevisiae deletion strains, locus YDR363W, strain ESC2, stronger effect = lower value
[3] = S. cerevisiae deletion strains, locus YER002W, strain NOP16, stronger effect = lower value
[4] = S. cerevisiae deletion strains, locus YGR078C, strain PAC10, stronger effect = lower value
[5] = S. cerevisiae deletion strains, locus YMR263W, strain SAP30, stronger effect = lower value
[6] = S. cerevisiae deletion strains, locus YMR307W, strain GAS1, stronger effect = lower value
[7] = S. cerevisiae deletion strains, locus YNL128W, strain TEP1, stronger effect = lower value
[8] = S. cerevisiae deletion strains, locus YNL153C, strain GIM3, stronger effect = lower value
[9] = S. cerevisiae deletion strains, locus YNL175C, strain NOP13, stronger effect = lower value
[10] = S. cerevisiae deletion strains, locus YNL197C, strain WHI3, stronger effect = lower value
[11] = S. cerevisiae deletion strains, locus YNL224C, strain SQS1, stronger effect = lower value
[12] = S. cerevisiae deletion strains, locus YNL322C, strain KRE1, stronger effect = lower value
[13] = S. cerevisiae deletion strains, locus YOR083W, strain WHI5 (second series), stronger effect = lower value
[14] = S. cerevisiae deletion strains, locus YPL055C, strain LGE1, stronger effect = lower value
[15] = S. cerevisiae deletion strains, locus YPL241C, strain CIN2, stronger effect = lower value
[16] = S. cerevisiae deletion strains, locus YDR150W, strain NUM1, stronger effect = lower value

Measured: normalized growth

CC(=O)O[C@]1(C(C)=O)CC[C@H]2[C@@H]3C=C(Cl)C4=CC(=O)[C@@H]5C[C@@H]5[C@]4(C)[C@H]3CC[C@@]21C
inactive: [1] 0.994 | [2] 0.976 | [3] 1.02 | [4] 0.985 | [5] 0.993 | [6] 0.975 | [7] 0.993 | [8] 1.05 | [9] 1.03 | [10] 0.966 | [11] 0.975 | [12] 0.988 | [13] 0.979 | [14] 1 | [15] 1

Nc1nc2c(ncn2COC(CO)CO)c(=O)[nH]1
inactive: [1] 1.05 | S. cerevisiae deletion strains, locus YCL061C, strain MRC1 (second series), stronger effect = lower value 1.01 | [16] 1.01 | [2] 1.03 | [3] 1.01 | [4] 0.999 | [5] 1.01 | [6] 0.99 | [7] 0.992 | [9] 1.01 | [10] 1.01 | [11] 0.997 | [13] 1.03 | [15] 1.01

COc1ccc(-c2cc(=O)c3c(O)cc(O)cc3o2)cc1O
active: S. cerevisiae deletion strains, locus YKL085W, strain MDH1 (second series), stronger effect = lower value 0.913 | S. cerevisiae deletion strains, locus YKL085W, strain MDH1, stronger effect = lower value 0.913
inactive: S. cerevisiae deletion strains, locus YAL013W, strain DEP1, stronger effect = lower value 1 | S. cerevisiae deletion strains, locus YBR021W, strain FUR4, stronger effect = lower value 0.985 | S. cerevisiae deletion strains, locus YBR229C, strain ROT2, stronger effect = lower value 0.987 | S. cerevisiae deletion strains, locus YCL029C, strain bik1, stronger effect = lower value 0.997 | S. cerevisiae deletion strains, locus YDL035C, strain GPR1, stronger effect = lower value 0.983 | S. cerevisiae deletion strains, locus YDL074C, strain BRE1, stronger effect = lower value 0.969 | S. cerevisiae deletion strains, locus YDL101C, strain DUN1, stronger effect = lower value 0.998 | S. cerevisiae deletion strains, locus YDL134C, strain PPH21, stronger effect = lower value 0.993 | S. cerevisiae deletion strains, locus YDL185W, strain tfp1, stronger effect = lower value 1.01 | S. cerevisiae deletion strains, locus YDL192W, strain arf1, stronger effect = lower value 0.999 | S. cerevisiae deletion strains, locus YDR101C, strain arx1, stronger effect = lower value 0.98 | [16] 1 | S. cerevisiae deletion strains, locus YDR162C, strain NBP2, stronger effect = lower value 0.961 | S. cerevisiae deletion strains, locus YDR318W, strain mcm21, stronger effect = lower value 0.995 | S. cerevisiae deletion strains, locus YDR388W, stronger effect = lower value 0.993 | S. cerevisiae deletion strains, locus YDR502C, strain sam2, stronger effect = lower value 0.975 | S. cerevisiae deletion strains, locus YEL061C, strain CIN8, stronger effect = lower value 0.994 | S. cerevisiae deletion strains, locus YER110C, stronger effect = lower value 1 | S. cerevisiae deletion strains, locus YER155C, strain BEM2, stronger effect = lower value 1 | S. cerevisiae deletion strains, locus YER167W, strain BCK2, stronger effect = lower value 0.997 | S. cerevisiae deletion strains, locus YGL078C, strain dbp3, stronger effect = lower value 0.989 | S. cerevisiae deletion strains, locus YGL086W, strain mad1, stronger effect = lower value 0.981 | S. cerevisiae deletion strains, locus YGL248W, strain PDE1, stronger effect = lower value 0.997 | [4] 0.952 | S. cerevisiae deletion strains, locus YGR135W, strain pre9, stronger effect = lower value 0.962 | S. cerevisiae deletion strains, locus YGR229C, strain SMI1, stronger effect = lower value 0.937 | S. cerevisiae deletion strains, locus YGR252W, strain gcn5, stronger effect = lower value 0.96 | S. cerevisiae deletion strains, locus YHR030C, strain SLT2, stronger effect = lower value 0.997 and 1.02 | S. cerevisiae deletion strains, locus YHR079C, strain IRE1 (second series), stronger effect = lower value 0.983 | S. cerevisiae deletion strains, locus YHR079C, strain IRE1, stronger effect = lower value 1.01 | S. cerevisiae deletion strains, locus YHR094C, strain hxt1, stronger effect = lower value 1 | S. cerevisiae deletion strains, locus YHR129C, strain ARP1, stronger effect = lower value 0.989 | S. cerevisiae deletion strains, locus YHR200W, strain rpn10, stronger effect = lower value 0.99 | S. cerevisiae deletion strains, locus YIL066C, strain RNR3, stronger effect = lower value 0.987 | S. cerevisiae deletion strains, locus YIL073C, strain SPO22, stronger effect = lower value 1.02 | S. cerevisiae deletion strains, locus YIL125W, strain kgd1, stronger effect = lower value 0.995 | S. cerevisiae deletion strains, locus YIR030C, strain dcg1, stronger effect = lower value 0.991 | S. cerevisiae deletion strains, locus YJL095W, strain BCK1, stronger effect = lower value 0.944 and 0.996 | S. cerevisiae deletion strains, locus YJL134W, strain LCB3, stronger effect = lower value 0.998 | S. cerevisiae deletion strains, locus YJL168C, strain set2, stronger effect = lower value 0.998 | S. cerevisiae deletion strains, locus YJL187C, strain SWE1 (second series), stronger effect = lower value 0.967 | S. cerevisiae deletion strains, locus YJR043C, strain POL32, stronger effect = lower value 0.998 | S. cerevisiae deletion strains, locus YJR066W, strain TOR1, stronger effect = lower value 0.986 | S. cerevisiae deletion strains, locus YJR075W, strain HOC1, stronger effect = lower value 1.04 | S. cerevisiae deletion strains, locus YKL009W, strain mrt4, stronger effect = lower value 0.89 | S. cerevisiae deletion strains, locus YKL068W, stronger effect = lower value 0.968 | S. cerevisiae deletion strains, locus YKL190W, strain CNB1, stronger effect = lower value 0.993 | S. cerevisiae deletion strains, locus YKR001C, strain vps1, stronger effect = lower value 1 | S. cerevisiae deletion strains, locus YLR039C, strain RIC1, stronger effect = lower value 0.928 | S. cerevisiae deletion strains, locus YLR058C, strain SHM2, stronger effect = lower value 0.989 | S. cerevisiae deletion strains, locus YLR102C, strain apc9, stronger effect = lower value 0.995 | S. cerevisiae deletion strains, locus YLR113W, strain HOG1, stronger effect = lower value 0.888 | S. cerevisiae deletion strains, locus YLR262C, strain YPT6, stronger effect = lower value 0.921 | S. cerevisiae deletion strains, locus YLR268W, strain sec22, stronger effect = lower value 0.944 | S. cerevisiae deletion strains, locus YLR330W, strain CHS5, stronger effect = lower value 0.999 | S. cerevisiae deletion strains, locus YLR342W, strain FKS1 (second series), stronger effect = lower value 1.02 | S. cerevisiae deletion strains, locus YLR371W, strain rom2, stronger effect = lower value 0.99 | S. cerevisiae deletion strains, locus YLR418C, strain cdc73, stronger effect = lower value 0.925 | S. cerevisiae deletion strains, locus YML016C, strain PPZ1, stronger effect = lower value 0.991 | S. cerevisiae deletion strains, locus YML032C, strain rad52, stronger effect = lower value 1.01 | S. cerevisiae deletion strains, locus YML124C, strain tub3, stronger effect = lower value 0.988 | S. cerevisiae deletion strains, locus YMR078C, strain ctf18, stronger effect = lower value 1 | S. cerevisiae deletion strains, locus YMR223W, strain ubp8, stronger effect = lower value 0.993 | [5] 0.982 | [6] 1.08 | S. cerevisiae deletion strains, locus YNL067W, strain RPL9B, stronger effect = lower value 0.983 | [7] 0.988 | [8] 0.958 | S. cerevisiae deletion strains, locus YNL183C, strain NPR1, stronger effect = lower value 0.921 | S. cerevisiae deletion strains, locus YNL233W, strain BNI4, stronger effect = lower value 0.947 | S. cerevisiae deletion strains, locus YNL250W, strain rad50, stronger effect = lower value 1 | S. cerevisiae deletion strains, locus YNL271C, strain bni1, stronger effect = lower value 1 | S. cerevisiae deletion strains, locus YNL298W, strain CLA4, stronger effect = lower value 1.03 | S. cerevisiae deletion strains, locus YNL307C, strain MCK1, stronger effect = lower value 1 | [12] 0.996 | S. cerevisiae deletion strains, locus YNR052C, strain pop2, stronger effect = lower value 0.994 | S. cerevisiae deletion strains, locus YOL006C, strain TOP1, stronger effect = lower value 0.973 | S. cerevisiae deletion strains, locus YOL012C, strain htz1 0.983 | S. cerevisiae deletion strains, locus YOL147C, strain pex11, stronger effect = lower value 0.992 | S. cerevisiae deletion strains, locus YOR061W, strain CKA2, stronger effect = lower value 1 | S. cerevisiae deletion strains, locus YOR069W, strain VPS5, stronger effect = lower value 0.998 | S. cerevisiae deletion strains, locus YOR136W, strain idh2, stronger effect = lower value 0.993 | S. cerevisiae deletion strains, locus YOR144C, strain elg1, stronger effect = lower value 0.997 | S. cerevisiae deletion strains, locus YOR184W, strain ser1, stronger effect = lower value 0.982 | S. cerevisiae deletion strains, locus YOR231W, strain MKK1, stronger effect = lower value 1.01 | S. cerevisiae deletion strains, locus YOR316C, strain cot1, stronger effect = lower value 0.989 | [14] 0.97 | [15] 1 | S. cerevisiae deletion strains, locus YPL256C, strain CLN2, stronger effect = lower value 0.993 | S. cerevisiae deletion strains, locus YPR119W, strain clb2, stronger effect = lower value 0.993 | S. cerevisiae deletion strains, locus YPR141C, strain kar3, stronger effect = lower value 1.01 | S. cerevisiae deletion strains, locus YPR163C, strain tif3, stronger effect = lower value 1.01 | S. cerevisiae deletion strains, locus YPR167C, strain met16, stronger effect = lower value 0.991 | S. cerevisiae deletion strains, strain wtn01, stronger effect = lower value 0.977 | S. cerevisiae strains, strain wild type, stronger effect = lower value 0.99
